Source: PubChem BioAssay
The list is not random: actives were taken first. Their share in the collection is about 17%.
TGFb inhibitor – TGF-b pathway inhibition; Potency, µM (titrated, usually from 46.1 µM), inactives show at the top dose activity, negative = inhibition, hits mostly inhibitors; HepG2 CAGA-GFP TGF-b/SMAD3 reporter, GFP fluorescence, 18 h; TGF-beta stimulated, 500 pg/mL final; 410,000 tested, 1.2% active; further: on the % scale 0 is the no-effect control and ±100 the full control effect; nearly all actives have a fitted effect of over 65% in size
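HEPG2 CAGA-GFP reporter cells (1000/well, DMEM with 1% FBS) received compounds, then recombinant TGF-beta at 500 pg/mL final for 18 hours at 37 degrees C. Per-cell GFP summed per well was normalised to unstimulated and stimulated DMSO controls before curve fitting.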
ATXN viability – viability counter-screen for ATXN expression inhibitors | S2 cells (HEK-293 line with an ATXN2-luciferase reporter) viability, CellTiter-Fluor protease fluorescence, 24 h | Potency, µM (doses to about 56.7 µM), most hits filed as cytotoxic | 400,000 tested, 0.49% active; further: nearly all actives have a fitted effect of over 40% in size
TDP1 cell CPT – growth inhibition of DT40 Tdp1-/-;hTDP1 cells with camptothecin (screen for TDP1 inhibitors); Potency, µM (series often up to 46.2 µM), inactives show at the highest dose activity change, negative = growth inhibition, usual class: inhibitors; chicken DT40 Tdp1-/-;hTDP1 cells + 20 nM CPT, ATP luminescence, 48 h; 420,000 tested, 12% active; further: on the % scale 0 is the no-effect control and ±100 the full control effect; nearly all actives have a fitted effect of over 55% in size
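Cell growth measured by CellTiter-Glo luminescence after a minimum 48 h, 37 C compound exposure with 20 nM CPT in Tdp1-knockout DT40 cells stably expressing hTDP1, seeded 400/well; qHTS titration format.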
HepG2 tox – HepG2 cytotoxicity, counter-screen for TGF-b inhibitors; HepG2 CAGA-GFP viability, ATP luminescence, 18 h; Potency, µM (doses to about 46.1 µM), for the others: top-dose activity change, negative = cytotoxicity, hits mostly cytotoxic; 410,000 tested, 0.76% active; AID 588856
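HepG2 CAGA-GFP cells (1000/well, DMEM with 1% FBS) received compound, then TGF-beta at 500 pg/mL final, and were incubated 18 hours at 37 degrees C. Viability was read by CellTiter-Glo luminescence. Media-only wells were set as complete cell-killing and DMSO as no toxicity.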
DT40 TDP1 no CPT – qHTS for Inhibitors of human tyrosyl-DNA phosphodiesterase 1 (TDP1): qHTS in cells in absence of CPT. DT40 Tdp1-/- hTDP1 cells, no CPT, ATP luminescence, 48 h. Potency, µM (series often up to 46.2 µM), for the others: at the top dose activity change, negative = growth inhibition, usual class: inhibitors. 420,000 tested, 15% active; further: on the % scale 0 is the no-effect control and ±100 the full control effect; nearly all actives have a fitted effect of over 55% in size
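Cells were dispensed at 400 per well, compounds added by pin tool, plates incubated ≥48 hr at 37 °C, then CellTiter-Glo added for 30 min at room temperature before luminescence reading. Line: DT40 Tdp1-/- complemented with hTDP1; camptothecin omitted.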
ATXN2 expr inh – ATXN2 expression inhibition; HEK-293 ATXN2-luciferase reporter, luminescence, 24 h; Potency, µM (series often up to 57 µM), for inactives: at the highest dose activity change, negative = inhibition, usual class: inhibitors; 360,000 tested, 0.72% active; AID 1745845; further: on the % scale 0 is the no-effect control and ±100 the full control effect; nearly all actives have a fitted effect of over 55% in size
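qHTS (up to 57 uM final) was run with 24 h compound exposure of reporter cells at 37 °C. Each well was multiplexed: SteadyGlo luminescence measured ATXN2-luciferase expression after a fluorogenic Gly-Phe-AFC viability readout (25 uM final).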
An asterisk follows results filed as active; i = inactive; ? = inconclusive; . = no result given; [ ] = another dose, or the depositor's remark. The call rests on the fitted dose curve; in most records, active means well fitted curve in the direction sought with a large enough effect; inconclusive means small, poorly fitted or top-dose-only effect, or another doubt; inactive means no such curve, though single readings can be large; an effect the other way counts as inactive or inconclusive. Potency means the concentration at half of the fitted maximal effect.

SMILES | TGFb inhibitor | ATXN viability | TDP1 cell CPT | HepG2 tox | DT40 TDP1 no CPT | ATXN2 expr inh
CC(C)c1cccc(-c2ccc3c(c2)S(=O)(=O)c2cccc(C(=O)NCc4ccco4)c2C3=O)c1 | ? | ? | ? | 7.9% | ? | ?
COCCNc1nc(Oc2ccc(Cl)c(Cl)c2)c2sccc2n1 | -5.4% | i | ? | 5.9% | -27.7% | -4.6%
COc1ccc(C(O)c2ncc(-c3ccccc3OC)[nH]2)cc1F (stereo not given) | 13.7% | i | -1.1% | 6.7% | -25.7% | 11.9%
O=C(C1=C[C@H](c2ccc(Br)cc2)C[C@H](OCCCCO)O1)N1CCN(Cc2ccc3c(c2)OCO3)CC1 | -26.2% | ? | 18.4µM* | -18.6% | 16.4µM* | -33.9%
O=c1c2sccc2nc(SCc2ccc([N+](=O)[O-])cc2)n1Cc1ccccn1 | ? | i | ? | -24.0% | 16.4µM* | 7.7%
O=C(Cc1ccccc1)N/N=C/c1ccc([N+](=O)[O-])s1 | ? | i | 20.6µM* | -79.4% | 23.1µM* | -31.3%
CC(=C/c1ccccc1)/C=N/NC(=O)c1cnccn1 | 0.1% | i | -21.5% | -6.4% | -1.4% | 22.8%
CCC(=O)N1CCN(c2ccccc2NC(=O)c2ccc([N+](=O)[O-])o2)CC1 | 15.8µM* | i | 18.4µM* | -149.7% | 18.4µM* | -31.6%
NC(=O)c1ccccc1OCC(=O)Nc1cccnc1Cl | 20.7% | i | -2.0% | -4.2% | -26.2% | .
CCCCNC(=O)c1[nH]c(=O)cnc1-c1ccccc1 | 2.8% | i | -10.2% | 2.8% | 5.5% | 16.0%
Cc1ccc(NC(=O)C2CCN(S(=O)(=O)c3ccc4c(c3)NC(=O)C(C)S4)CC2)cc1Cl (stereo not given) | 2.24µM* | ? | 1.3µM* | -11.3% | 1.16µM* | .
CC(C)(C)S(=O)(=O)/C(C#N)=C/c1sccc1C1OCCO1 | ? | i | ? | 9.8% | ? | 2.3%
Cc1ccc(C)c(NC(=O)c2nnn(Cc3ccc(F)cc3Cl)c2N)c1 | ? | ? | 14.6µM* | -13.9% | 6.51µM* | ?
CCOC(=O)c1c(NC(=O)OC)sc(C(=O)N(CC)CC)c1C | 6.1% | i | ? | 11.5% | ? | -4.8%
Cc1cc(/C=C2\C=Cc3ccccc32)cc(C)c1N | ? | . | ? | -49.7% | ? | .
Cc1coc2cc3oc(=O)c(CCC(=O)NCc4ccccc4Cl)c(C)c3cc12 | -1.6% | i | -18.6% | -5.5% | -1.5% | 6.1%
CSc1ccc(CCNC(=O)c2sc3ncccc3c2-n2cccc2)cc1 | ? | ? | 16.4µM* | -35.0% | 25.9µM* | ?
c1cn(-c2cc(-c3ccc4c(c3)OCO4)ncn2)cn1 | . | . | ? | . | -9.1% | .
Cc1ccc(N2C(=O)CC(N(O)C3CC(=O)N(c4ccc(C)cc4)C3=O)C2=O)cc1 (stereo not given) | -1.1% | i | ? | 7.7% | ? | 1.4%
COc1ccc(Cl)cc1NC(=O)CCS(=O)(=O)c1nc(-c2cccs2)cc(C(F)(F)F)n1 | ? | . | 4.61µM* | -101.4% | 3.26µM* | .
O=C(Nc1ccc2[nH]c3c(c2c1)CCCC3)c1ccco1 | 10.2% | i | ? | -30.5% | 20.6µM* | 16.1%
CCCCC[C@@H](C)N1C[C@H](COCc2ccccc2)Oc2cc(N3CCC[C@H]3C(N)=O)ccc2S1(=O)=O | . | ? | 2.91µM* | . | 6.51µM* | -26.3%
Cc1sc2c(c1C)c(=O)n(-c1cccc(C(F)(F)F)c1)c(=O)n2Cc1ccccc1C#N | 1.7% | i | -20.0% | -2.7% | -16.1% | -0.2%
Cc1ccc(S(=O)(=O)N2c3ccccc3OC(C(=O)OC(C)(C)C)(C(=O)OC(C)(C)C)C2CC(=O)c2ccccc2)cc1 (stereo not given) | . | . | 6.51µM* | . | 5.8µM* | .
Cc1ccccc1C(=O)N/N=C/c1ccc([N+](=O)[O-])s1 | ? | ? | 16.4µM* | -109.5% | 13µM* | 7.94µM*
SMILES | TGFb inhibitor | ATXN viability | TDP1 cell CPT | HepG2 tox | DT40 TDP1 no CPT | ATXN2 expr inh
CN(C)CCNC(=O)/C(=C/c1ccc(-c2ccc(Cl)cc2Cl)o1)NC(=O)c1ccccc1 | ? | ? | ? | -104.8% | ? | -25.2%
O=C1C=CC(=O)N1Cc1ccccc1 | ? | ? | 1.03µM* | -78.4% | 2.31µM* | ?
Cc1ccc(NC(=O)C2CCN(S(=O)(=O)c3ccc4c(c3)NC(=O)C(C)S4)CC2)c(Cl)c1 (stereo not given) | ? | i | 13µM* | -21.9% | 20.6µM* | .
O=C(c1ccc(CN2CCc3ccccc3C2)cc1)N1CCN(c2ccccc2)CC1 | -17.5% | i | 13µM* | 1.1% | ? | 3.4%
Cc1c(C(=O)Nc2cccc(C(F)(F)F)c2)oc2ccc3c(c12)C(=O)CC(C)(C)O3 | 0.0% | ? | ? | -32.1% | ? | 1.0%
Cc1ccc(-c2cc(C(=O)Nc3cccc(S(=O)(=O)N(C)C)c3)c3ccccc3n2)o1 | -20.9% | i | ? | -7.8% | 16.4µM* | -2.6%
CCOc1ccc(CNC(=O)c2cc3c(=O)n(Cc4cccs4)ccc3nc2C)cc1 | ? | . | 9.2µM* | -19.3% | ? | .
COc1ccc(OC)c(-c2csc(N(C)C(=O)Cc3ccccc3)n2)c1 | ? | i | 9.7% | -1.3% | -19.3% | 6.8%
Cc1cc(F)c(F)c(C(=O)N2CCC(C)CC2)c1Cl | -1.8% | i | 2.1% | -2.4% | 35.1% | 0.9%
COc1ccc(C(=O)c2coc3ccc(O)cc23)cc1 | -13.4% | i | 1.8%[9.04 µM] | -17.8% | ? | .
COc1ccc(C(=O)c2c(N)c(-c3nc(-c4ccc(OC)cc4)cs3)c3ccccn23)cc1 | -3.1% | i | -0.6% | -26.8% | -26.4% | 7.3%
COc1ccc(CN2CCN(c3nc4ccccc4s3)CC2)cc1 | -0.9% | i | ? | -3.7% | ? | 11.9%
CCN(CC)CCCN(C(=O)c1cccc(C)c1)c1nc(-c2ccc(OC)cc2)cs1 | ? | ? | -58.8% | -46.5% | 7.31µM* | .
c1ccc(CNCCCn2cnc3c(OCc4ccccc4)ncnc32)cc1 | 17.4% | i | 29.1µM* | -8.0% | 23.1µM* | -5.9%
